Assay outcomes from PubChem.
Casp7 inh = allosteric or competitive inhibitors of human caspase-7; actives 0.02% (n = 75,000); Potency, µM (doses to about 57.5 µM), inactives show at the top dose activity change, negative = inhibition, actives largely listed as inhibitors; AID 889; recombinant caspase-7, Ac-DEVD-AFC fluorescence rate; P55210; active = well fitted inhibition curve with a large enough effect in the main read-out, with a control signal flat, not every such curve was filed as active; inconclusive = small, poorly fitted or top-dose-only effect, or a change in a side signal; also: % of control where 0% means no effect
p53ts 39C kill = cytotoxicity in p53ts cells at nonpermissive temperature; H1299-p53A138V viability at 39C, ATP luminescence, 24 h; actives 1.5% (n = 130,000); Potency, µM (doses to about 46.1 µM), inactives show at the highest dose activity change, negative = cell killing, actives largely listed as cytotoxic; also: % is scaled to controls: 0 for no effect and ±100 for the full control effect; nearly all actives have a fitted effect of over 55% in size
Luciferase inh = firefly luciferase inhibition; actives 2.2% (n = 72,000); P08659; AID 411; purified firefly luciferase, luminescence, 8 min; Potency, µM (top dose mostly 57.1 µM), inactives show at the highest dose activity change, negative = inhibition, most hits filed as inhibitors; also: % is scaled to controls: 0 for no effect and ±100 for the full control effect; nearly all actives have a fitted effect of over 40% in size
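Titration-based qHTS; buffer 50 mM imidazole pH 7.2, 50 mM KCl, 7 mM MgCl2, 10 uM ATP, 0.01% Tween 20, 0.05% BSA; luciferase/luciferin detector mix added after compound; 8 min, ambient; luminescence.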
p53ts 32C kill = kills p53ts cells at the permissive temperature; Potency, µM (highest dose often 46.1 µM), inactives show at the top dose activity change, negative = cytotoxicity, usual class: cytotoxic; AID 924; actives 0.93% (n = 130,000); H1299-p53A138V at 32C, ATP luminescence viability, 24 h;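 also: 0% = DMSO and -100% = full killing by reference compound; nearly all actives have a fitted effect of over 55% in size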
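Cells: H1299 p53ts (A138V), 600/well, pre-incubated 16–30 h at 37C. Cpd up to 46 uM, 24 h, 32C. Readout: ATPlite luminescence, 20 min RT. Normalization: DMSO vs tamoxifen 100 uM. AC50 by Hill equation.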
IkB signaling = IkB pathway inhibition in ABC-DLBCL cells; Potency, µM (series often up to 57.1 µM), for the others: at the top dose IkBa stabilization activation; ABC-DLBCL IkBa-CBG/CBR dual luciferase ratio, 4 h; response scale: scaled: untreated 0%, proteasome inhibitor 100%; AID 445; actives 0.04% (n = 110,000); active = well fitted curve in the direction sought with a large enough effect in the signal ratio, not every such curve was filed as active; inconclusive = small, poorly fitted or top-dose-only effect, or a change in a side signal; the % refers to the signal ratio;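 also: the direction sought is a rising ratio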
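Luminescence ratio of IκBα-fused green versus native red beetle luciferase in OCI-Ly3 cells, 4 h post-doxycycline with compound; red signal alone, scaled from basal (0%) to zero light (-100%), flagged nonspecific or cytotoxic effects.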
Casp1 inh = caspase-1 (human) inhibition, allosteric or competitive. P29466. Caspase-1 enzyme, Ac-WEHD-AFC fluorogenic rate. Potency, µM (doses to about 57.5 µM), for the others: at the highest dose activity change, negative = inhibition, hits mostly inhibitors. actives 0.03% (n = 75,000);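 also: plate controls were vehicle for no effect and no substrate for full effect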
Starred values were filed as active, the others as inactive; ? = inconclusive; . = not tested or not shown; [ ] = dose if it differs, or a comment. The list is not random: actives were taken first. Their share in the collection is about 2.5%. Unless noted, calls follow the shape of the dose curve; as a rule, active = well fitted curve in the direction sought with a large enough effect; inconclusive = small, poorly fitted or top-dose-only effect, or another doubt; inactive = no such curve, though single readings can be large; an effect the other way counts as inactive or inconclusive. Potency is read from the fitted curve at half-maximal effect.

SMILES	Casp7 inh	p53ts 39C kill	Luciferase inh	p53ts 32C kill	IkB signaling	Casp1 inh
c1ccc(-c2noc(-c3ccc4ccccc4c3)n2)cc1	1%	?	1.3µM*	?	?	0%
COc1ccc(NC(=O)c2cc3ccccc3o2)cc1	1%	16µM*	6.3µM*	16µM*	?	2%
CCCc1nnc(NC(=O)CCN2C(=O)c3ccccc3C2=O)s1	0%	10%	4%	9%	0%	0%
Cc1cc(C)cc(NC(=O)Cc2csc(COc3cccc(C)c3)n2)c1	.	-23%	.	2%	1%	.
Cc1c(C(=O)OC2CCCCC2)[nH]c2c1C(=O)CC(C)(C)C2	-2%	4%	1%	-2%	-2%	2%
O=C(Cc1ccccc1)Nc1c(C(=O)c2ccccc2)oc2ccccc12	.	5%	.	-6%	2%	.
Cc1ccc(C)c(N2CCN(C(=O)Cn3c(-c4cccs4)cc4ccccc43)CC2)c1	.	.	.	-5%	.	.
Cc1ccc(-n2ncc3c(N4CCN(Cc5ccccc5)CC4)ncnc32)cc1C	.	32µM*	.	20µM*	?	.
Cc1oc(-c2cccc(Cl)c2)nc1CN1CCCC(C(=O)NCCCN2CCOCC2)C1 (configuration not stated)	1%	-11%	-1%	-11%	-2%	-1%
Cc1ccc(-n2c(C)cc(C(=O)COC(=O)c3c(C)noc3C)c2C)cc1	-1%	?	25µM*	?	?	1%
COc1c(Cl)cc(C(=O)Nc2cccc(-c3nc4ccccc4[nH]3)c2)cc1Cl	.	13µM*	.	?	?	.
CCN1CCN(Cc2ccc(NC(=O)Nc3ccccc3OC)cc2)CC1	2%	10µM*	?	7.9µM*	3%	-2%
CCc1ccc(NC(=O)c2cc3ccccn3n2)cc1	.	3.2µM*	.	6.3µM*	12%	.
O=S1(=O)N=C(Nc2nc3c(s2)CCCC3)c2ccccc21	0%	4µM*	2.5µM*	5µM*	?	-2%
O=C(c1cccs1)c1ccc(-c2cccs2)s1	?	10µM*	5µM*	7.9µM*	?	.
CCCOc1ccc(NC(N)=O)cc1OCCC	0%	8%	-2%	-2%	0%	1%
CC(C)c1ccc(NC(=O)C(Cc2ccccc2)n2cccc2)cc1 (configuration not stated)	.	?	.	10%	?	.
CCc1ccc(C(=O)c2cn(CC(=O)Nc3ccc4c(c3)OCO4)c3ccc(CC)cc3c2=O)cc1	.	13µM*	.	?	0%	.
O=C1c2ccncc2C(=O)N1CO	0%	9%	-1%	-2%	-1%	0%
COC(=O)C1C(=O)c2c([nH]c(C(=O)OC3CCCC3C)c2C)CC1C (configuration not stated)	-2%	-28%	10µM*	?	10%	-4%
O=C(O)C1CCCCC1C(=O)NCCCN1CCOCC1 (configuration not stated)	0%	-12%	3%	13%	0%	2%
CCOc1ccccc1NC(=O)Cn1c(=O)n(-c2ccc(C)c(C)c2)c(=O)c2c(C)c(C(=O)N(C)C)sc21	.	13µM*	.	-3%	-1%	.
CSC1=NC2(CCN(C(=O)NC3CCCCC3)CC2)N=C1c1ccc(C)cc1	.	-17%	.	-8%	?	.
CC(C)Cn1c(-c2cccc(Br)c2)nc2ccccc21	.	-26%	.	-5%	?	.
CC(C)CN(CCNC(=O)c1cc(-c2cccs2)nc2ccccc12)CC(C)C	.	-6%	.	4%	?	.
SMILES	Casp7 inh	p53ts 39C kill	Luciferase inh	p53ts 32C kill	IkB signaling	Casp1 inh
CCOC(=O)CN(Cc1ccccc1)C(C(=O)NC1CCCCC1)c1ccccc1 (configuration not stated)	.	2.5µM*	.	-28%	?	.
Cn1c(/N=C/c2ccc3c(c2)OCO3)nc2ccccc21	-2%	-2%	2.5µM*	-5%	-2%	-2%
CCOC(=O)c1ccc(NS(=O)(=O)c2ccc(-c3cc(C)no3)cc2)cc1	.	0%	.	11%	?	.
O=S(=O)(NC1CC1)c1ccc(S(=O)(=O)N2CCCc3ccccc32)cc1	-1%	0%	3%	9%	?	0%
Cc1ccc(C2CCN(C(=O)c3cnn(-c4cccc(Cl)c4)c3C3CCN(C(=O)OC(C)(C)C)CC3)C2)cc1 (configuration not stated)	.	4%	.	22%	?	.
CCCCC1CCC(C(=O)N2CC(=O)Nc3ccc(F)cc3C2c2ccc(F)cc2)CC1 (configuration not stated)	.	-19%	.	12%	?	.
COc1cccc(-c2nc(-c3ccc(Br)o3)no2)c1	.	13µM*	.	?	4%	.
CCN(Cc1ccccc1)C(c1cc2cc(C)cc(C)c2[nH]c1=O)c1nnnn1CCOC (configuration not stated)	1%	-7%	0%	-10%	7%	-1%
CN(C)c1ccc(N=Nc2ccccc2C(=O)OCC(=O)N(C)c2ccccc2)cc1	.	?	.	10µM*	.	.
COc1cccc2sc(NC(=O)c3ccc4c(c3)OCCO4)nc12	.	5µM*	.	?	?	.
COc1ccccc1CNc1cc(-c2ccccc2OC)ncn1	-1%	?	1%[2.29 µM]	13µM*	15%[11.4 µM]	0%
CCN1CCN(Cc2nc3cc(NC(=O)c4cccc([N+](=O)[O-])c4)ccc3n2CC)CC1	.	-9%	.	3%	2%	.
C/C=C/c1ccc(OCCCNCC(C)O)c(OC)c1 (configuration not stated)	1%	2%	-1%	-3%	-2%	-1%
Cc1cc(NC(=O)c2ccccc2)sc1C	-2%	?	13µM*	?	?	-1%
COc1ccc(-n2ncc3c(=O)n(CC(=O)OCc4ccccc4)cnc32)cc1	0%	-10%	0%	-9%	0%	-1%
Cc1nnc(NC(=O)C2COc3ccccc3O2)s1 (configuration not stated)	-1%	11%	-1%	1%	?	0%
COc1ccc(C(=O)COC(=O)c2ccco2)cc1	-1%	-4%	6.3µM*	1%	3%	0%
COc1ccc(C(=O)Nc2c(F)c(F)c(F)c(F)c2F)c(OC)c1	1%	-3%	1%	-4%	1%	-1%
CC(C)CC(=O)Nc1ccc2oc(-c3cccnc3)nc2c1	3%	?	13µM*	?	-2%	-1%
COc1cc(NS(=O)(=O)c2ccc(NC(=O)c3cccc(F)c3)cc2)nc(OC)n1	.	2%	.	0%	-2%	.
Cc1cccc(CS(=O)(=O)c2ncc(Cl)c(C(=O)Nc3nnc(C(C)C)s3)n2)c1	.	5µM*	.	16µM*	4%	.
